From PubChem BioAssay (EPA / NIEHS) come the findings set out here.

Some compounds were tested as several samples or in several runs, with calls that do not always agree. Active and inactive are the calls of the source. How the source made its calls: active means hit-call score of the fitted dose curve at least 0.9, where 1 is the maximum; inactive means score below 0.9.

What all share (conditions): mRNA level, 48 h; actives raise or lower the signal
Read-out in experiment [1]: Fatty Acid-Binding Protein 1 (FABP1), FABP1 (gene 2168)
Kind of experiment: LTEA_HepaRG_FABP1: Life Technologies and Expression Analysis (LTEA) Assay for Fatty Acid-Binding Protein 1 (FABP1) using HepaRG (AID 2283494). The method, boiled down: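 Differentiated human HepaRG cells were exposed in duplicate for 48 h in serum-free induction medium to 8-point half-log concentration series topping at 100 uM in 0.5% DMSO. FABP1 mRNA measured by TaqMan qRT-PCR, normalized to ACTB/GAPDH/POLR2A; bidirectional fit versus DMSO.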

Read-out in experiment [2]: Cytochrome P450 4A22 (Homo sapiens) (UniProt Q5TCH4)
The experiment can be described thus: LTEA_HepaRG_CYP4A22: Life Technologies and Expression Analysis (LTEA) Assay for Cytochrome P450 4A22 (CYP4A22) using HepaRG (AID 2283495). The method, boiled down: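 Differentiated HepaRG cells in serum-free induction medium exposed 48 h in duplicate to eight half-log concentrations up to 100 uM in 0.5% DMSO. CYP4A22 mRNA quantified by TaqMan qRT-PCR, normalized to ACTB, GAPDH and POLR2A; bidirectional fit versus DMSO.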

Read-out in experiment [3]: Cytochrome P450 7A1 (Homo sapiens) (UniProt P22680)
Kind of experiment: LTEA_HepaRG_CYP7A1: Life Technologies and Expression Analysis (LTEA) Assay for Cytochrome P450 7A1 (CYP7A1) using HepaRG (AID 2283496). Put shortly:
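Gene expression endpoint in human HepaRG liver cells treated for 48 h with test chemicals (up to 100 uM, 0.5% DMSO). Values come from bidirectional concentration-response fitting versus DMSO.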

Read-out in experiment [4]: Glutathione S-Transferase (GSTA2), GSTA2 (gene 2939)
The experiment can be described thus: LTEA_HepaRG_GSTA2: Life Technologies and Expression Analysis (LTEA) Assay for Glutathione S-Transferase (GSTA2) using HepaRG (AID 2283497). The method, boiled down:
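Human HepaRG cells, plated 48 h, then exposed in serum-free induction medium for 48 h to eight half-log concentrations up to 100 uM in 0.5% DMSO, duplicate. GSTA2 mRNA by qRT-PCR, normalized to ACTB/GAPDH/POLR2A; bidirectional fit versus DMSO.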

Read-out in experiment [5]: Glutamate-cysteine ligase catalytic (GCLC), GCLC (gene 2729)
Kind of experiment: LTEA_HepaRG_GCLC: Life Technologies and Expression Analysis (LTEA) Assay for Glutamate-cysteine ligase catalytic (GCLC) using HepaRG (AID 2283498). Put shortly: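 Differentiated human HepaRG cells, plated 48 h then switched to serum-free induction medium, were exposed in duplicate for 48 h to 8 half-log concentrations topping at 100 uM in 0.5% DMSO. GCLC mRNA was quantified by qRT-PCR against ACTB, GAPDH and POLR2A.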

Read-out in experiment [6]: growth arrest and DNA damage 45 (GADD45G), GADD45G (gene 10912)
Kind of experiment: LTEA_HepaRG_GADD45G: Life Technologies and Expression Analysis (LTEA) Assay for growth arrest and DNA damage 45 (GADD45G) using HepaRG (AID 2283499). Put shortly:
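Differentiated human HepaRG cells, 48 h post-plating, exposed 48 h in serum-free induction medium to 8 half-log concentrations (top 100 uM, 0.5% DMSO) in duplicate. GADD45G mRNA measured by Fluidigm TaqMan qRT-PCR, normalized to ACTB, GAPDH, POLR2A; bidirectional fit versus DMSO.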

Read-out in experiment [7]: Glutamate-cysteine ligase regulatory (GCLM), GCLM (gene 2730)
The experiment can be described thus: LTEA_HepaRG_GCLM: Life Technologies and Expression Analysis (LTEA) Assay for Glutamate-cysteine ligase regulatory (GCLM) using HepaRG (AID 2283500). The method, boiled down: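 Human liver HepaRG cultures receive test chemicals for 48 hours at up to 100 uM in 0.5% DMSO. GCLM expression is measured by qRT-PCR and analysed for increases or decreases against vehicle.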

Read-out in experiment [8]: Glutathione S-transferase M3 (GSTM3), GSTM3 (gene 2947)
The experiment can be described thus: LTEA_HepaRG_GSTM3: Life Technologies and Expression Analysis (LTEA) Assay for Glutathione S-transferase M3 (GSTM3) using HepaRG (AID 2283501). The method, boiled down: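 Differentiated human HepaRG cells were exposed in duplicate for 48 h in serum-free induction medium, 8 points from 100 uM top in half-log steps, 0.5% DMSO. GSTM3 mRNA was measured by TaqMan qRT-PCR, normalized to ACTB, GAPDH and POLR2A; bidirectional fit versus DMSO.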

Read-out in experiment [9]: Heat shock 70 kDa protein 1 (HSPA1A), gene 3303
The experiment can be described thus: LTEA_HepaRG_HSPA1A: Life Technologies and Expression Analysis (LTEA) Assay for Heat shock 70 kDa protein 1 (HSPA1A) using HepaRG (AID 2283502). The method, boiled down: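 HSPA1A induction in human HepaRG liver cells is measured after 48 h of chemical treatment (100 uM maximum, 0.5% DMSO vehicle). Expression comes from qRT-PCR normalized to endogenous controls.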

Read-out in experiment [10]: Hypoxia-inducible factor 1-alpha (Homo sapiens) (UniProt Q16665)
Kind of experiment: LTEA_HepaRG_HIF1A: Life Technologies and Expression Analysis (LTEA) Assay for Hypoxia-inducible factor 1 (HIF1A) Trancription factor using HepaRG (AID 2283503). Put shortly: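 HepaRG, 48 h exposure, 8-pt half-log series from 100 uM, 0.5% DMSO vehicle, duplicates. Readout: HIF1A transcript by qRT-PCR (Fluidigm array), housekeeping-normalised. Bidirectional curve fit vs DMSO baseline.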

Chain of Hypoxia-inducible factor 1-alpha (Homo sapiens) (Q16665 whole entry, looked up): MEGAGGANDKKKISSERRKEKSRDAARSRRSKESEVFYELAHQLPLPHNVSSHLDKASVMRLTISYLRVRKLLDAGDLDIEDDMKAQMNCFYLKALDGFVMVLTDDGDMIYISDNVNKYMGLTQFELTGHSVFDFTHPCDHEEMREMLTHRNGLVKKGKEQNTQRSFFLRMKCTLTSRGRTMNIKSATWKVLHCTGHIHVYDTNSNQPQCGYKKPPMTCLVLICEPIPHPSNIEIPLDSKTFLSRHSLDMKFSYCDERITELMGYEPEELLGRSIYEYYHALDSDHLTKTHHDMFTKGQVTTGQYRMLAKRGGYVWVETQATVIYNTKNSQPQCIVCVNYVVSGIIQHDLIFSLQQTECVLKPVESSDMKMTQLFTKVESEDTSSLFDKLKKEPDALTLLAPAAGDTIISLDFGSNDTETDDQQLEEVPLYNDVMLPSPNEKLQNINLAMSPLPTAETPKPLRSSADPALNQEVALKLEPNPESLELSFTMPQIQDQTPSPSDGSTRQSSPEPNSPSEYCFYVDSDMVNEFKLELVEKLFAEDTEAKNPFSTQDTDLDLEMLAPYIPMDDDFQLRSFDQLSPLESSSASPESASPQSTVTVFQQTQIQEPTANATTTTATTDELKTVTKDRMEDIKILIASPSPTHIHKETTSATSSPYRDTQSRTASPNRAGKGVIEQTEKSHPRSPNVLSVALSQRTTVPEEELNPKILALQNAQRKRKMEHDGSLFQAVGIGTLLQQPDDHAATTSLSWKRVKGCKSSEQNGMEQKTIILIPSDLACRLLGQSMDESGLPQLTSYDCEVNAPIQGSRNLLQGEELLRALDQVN

As for `CCCN(CCC)C(=O)SCC`, the result in experiment [1], in experiment [2], in experiment [3], in [4], in experiment [5] and in [6] was inactive. The result in [7], in experiment [8], in experiment [9] and in [10] was inactive.

Turning to `O=C(c1ccc(O)cc1O)c1ccc(O)cc1O`, the molecule was called inactive in experiment [1], in [2], in experiment [3], in experiment [4], in experiment [5] and in experiment [6]. Further, the molecule was classed as inactive in [7], in experiment [8], in experiment [9] and in [10].

In the case of `CC(C)(c1ccc(O)cc1)c1ccc(O)cc1`, the AC50 (in general, the midpoint of the concentration-response curve, whichever way the signal moves) was 50 µM (active) in experiment [1] and 0.0172 µM (active) in experiment [9]. Further, the molecule was called inactive in experiment [1], in [2], in [3], in [4], in experiment [5] and in experiment [6]. For the same molecule, the result in [7], in experiment [8], in [9] and in experiment [10] was inactive.

Take `CCCCCOC(=O)COc1cc(N2C(=O)C3=C(CCCC3)C2=O)c(F)cc1Cl`: the outcome in [1], in [2], in experiment [3], in experiment [4], in experiment [5] and in experiment [6] was inactive. The molecule was classed as inactive in experiment [7], in [8], in experiment [9] and in experiment [10].

For `O=C(c1ccccc1)C1CCCCC1`, the call in experiment [1], in [2], in [3], in experiment [4], in experiment [5] and in [6] was inactive. In addition, the molecule was classed as inactive in [7], in experiment [8], in [9] and in [10].

On to `CCCCOCCOCCOCc1cc2c(cc1CCC)OCO2`, for which the result in experiment [1], in experiment [2], in experiment [3], in experiment [4], in experiment [5] and in experiment [7] was inactive. In addition, the result in experiment [8] and in experiment [10] was inactive. In addition, the AC50 in [6] was 4.83 µM (active); in experiment [9], 7.35 µM (active).

Take `CCSC(=O)N(CC(C)C)CC(C)C`: the result in experiment [1], in [2], in [3], in experiment [4], in experiment [5] and in experiment [6] was inactive. Further, the outcome in experiment [7], in [8], in experiment [9] and in [10] was inactive.

Consider `c1ccc(Nc2ccccc2)cc1`, for which the result in experiment [1], in [2], in experiment [3], in experiment [4], in [5] and in [6] was inactive. Moreover, the molecule was called inactive in experiment [7], in experiment [8], in experiment [9] and in [10].

As for `N[C@@H](Cc1cc(I)c(Oc2ccc(O)c(I)c2)c(I)c1)C(=O)O`, the AC50 in experiment [1] is 40 µM (active); in experiment [2] it was 0.00445 µM (active); in [3] it was 40 µM (active); in experiment [4] it was 58.3 µM (active); in experiment [5], 40 µM (active); in experiment [8], 0.613 µM (active). Besides, the AC50 in experiment [10] was 0.00253 µM (active). Moreover, the outcome in [6], in [7] and in experiment [9] was inactive.

Take `O=C(O)c1ccccc1`: the molecule was called inactive in [1], in experiment [2], in [3], in [4], in experiment [5] and in [6]. The outcome in experiment [7], in experiment [8], in experiment [9] and in experiment [10] was inactive.

Consider `COC(=O)c1ccc(I)cc1S(=O)(=O)NC(=O)Nc1nc(C)nc(OC)n1`, for which the outcome in experiment [1], in experiment [2], in [4], in experiment [5], in experiment [6] and in experiment [7] was inactive. For the same molecule, the molecule was classed as inactive in experiment [8] and in experiment [9].

For the molecule `C[C@]12C[C@H](O)[C@H]3[C@@H](CCC4=CC(=O)CC[C@@]43C)[C@@H]1CC[C@@H]2C(=O)CO`, the result in [1], in experiment [2], in [3], in [4], in experiment [5] and in experiment [6] was inactive. Further, the result in experiment [7], in [8], in experiment [9] and in [10] was inactive.

As for `CCOC(=O)COc1cc(-n2ncc(C(F)(F)F)c(C)c2=O)c(F)cc1Cl`, the outcome in [1], in [2], in [3], in experiment [4], in experiment [5] and in [6] was inactive. For the same molecule, the outcome in experiment [7], in experiment [8], in [9] and in experiment [10] was inactive.

Consider `CCC(C)OC(=O)N1CCCCC1CCO` (stereo not drawn), for which the result in experiment [1], in [2], in experiment [3], in [4], in experiment [5] and in experiment [6] was inactive. Further, the outcome in experiment [7], in experiment [8], in experiment [9] and in experiment [10] was inactive.

With `COCCO`, the call in experiment [1], in experiment [4], in experiment [5], in experiment [6], in experiment [7] and in experiment [8] was inactive. Further, the call in [9] and in experiment [10] was inactive.

For the molecule `C[C@]12CC[C@@H]3c4ccc(O)cc4C[C@@H](CCCCCCCCCS(=O)CCCC(F)(F)C(F)(F)F)[C@H]3[C@@H]1CC[C@@H]2O` (stereo partly drawn), the AC50 was 25.8 µM (active) in [1]; 15 µM (active) in experiment [3]; 28.1 µM (active) in [4]; 19.9 µM (active) in experiment [5]; 13 µM (active) in [6]; 0.0464 µM (active) in [7]. Besides, in [8], the AC50 is 29.8 µM (active). For the same molecule, the result in experiment [2], in experiment [9] and in [10] was inactive.

In the case of `C#CCOC(=O)[C@@H](C)Oc1ccc(Oc2ncc(Cl)cc2F)cc1`, the values for the AC50 in experiment [1] and in experiment [2] were 64.4 µM (active) and 13.2 µM (active), respectively. For the same molecule, the molecule was called inactive in [3], in [4], in [5], in [6], in experiment [7] and in experiment [8]. Moreover, the outcome in experiment [9] and in [10] was inactive.

As to `CCOC(=O)C(C)Oc1ccc(Oc2cnc3cc(Cl)ccc3n2)cc1` (stereo not drawn), the half-maximal activity concentration (AC50) is 0.388 µM (active) in experiment [1], 43 µM (active) in [2], 9.27 µM (active) in [3] and 15 µM (active) in experiment [4]. In addition, the call in experiment [5], in [6], in experiment [7], in experiment [8], in [9] and in [10] was inactive.
